Laboratory results published in PMC11006913.
Residue numbers refer to the chain shown, from its start.

Assays:
Assay in all cases: PBM; 200 nM protein, PBS
Conditions in all cases: dsDNA, one strand shown
HOXA4 [1] = target: HOXA4 (Homo sapiens, UniProt Q00056 201-287, W262R)
HOXC10 [2] = target: HOXC10 (Homo sapiens, UniProt Q9NYD6 254-340)
HOXA4 [3] = target: HOXA4 (Homo sapiens, UniProt Q00056 201-287, R217L)
HOXA4 [4] = target: HOXA4 (Homo sapiens, UniProt Q00056 201-287)
HOXC10 [5] = target: HOXC10 (Homo sapiens, UniProt Q9NYD6 254-340, K271E)
HOXA4 [6] = target: HOXA4 (Homo sapiens, UniProt Q00056 201-287, W262F)
PROP1 [7] = target: PROP1 (Homo sapiens, UniProt O75360 56-141)
PROP1 [8] = target: PROP1 (Homo sapiens, UniProt O75360 56-141, R99H)
PROP1 [9] = target: PROP1 (Homo sapiens, UniProt O75360 56-141, F88S)
HOXA2 [10] = target: HOXA2 (Homo sapiens, UniProt O43364 129-215, R185T)
ALX3 [11] = target: ALX3 (Homo sapiens, UniProt O95076 139-225, N203Q)
HOXA2 [12] = target: HOXA2 (Homo sapiens, UniProt O43364 129-215, R185K)
ALX3 [13] = target: ALX3 (Homo sapiens, UniProt O95076 139-225)
ALX3 [14] = target: ALX3 (Homo sapiens, UniProt O95076 139-225, L168Q)
ALX3 [15] = target: ALX3 (Homo sapiens, UniProt O95076 139-225, L168V)
HOXA2 [16] = target: HOXA2 (Homo sapiens, UniProt O43364 129-215, Y150S)
ALX3 [17] = target: ALX3 (Homo sapiens, UniProt O95076 139-225, N203S)
HOXA2 [18] = target: HOXA2 (Homo sapiens, UniProt O43364 129-215)
NKX2-6 [19] = target: T1, NKX2-6 (Homo sapiens, UniProt A6NCS4 118-204)
T1 sequence: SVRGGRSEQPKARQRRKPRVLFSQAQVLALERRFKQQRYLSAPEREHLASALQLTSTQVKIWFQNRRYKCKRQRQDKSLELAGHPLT

NKX2-6 [20] = target: T2, NKX2-6 (Homo sapiens, UniProt A6NCS4 118-204, F151L)
T2 sequence: T1 sequence with F34L

VAX1 [21] = target: VAX1 (Homo sapiens, UniProt Q5SQQ9 86-172)
VAX1 [22] = target: VAX1 (Homo sapiens, UniProt Q5SQQ9 86-172, T142I)
VAX1 [23] = target: VAX1 (Homo sapiens, UniProt Q5SQQ9 86-172, K157R)
HOXD13 [24] = target: HOXD13 (Homo sapiens, UniProt P35453 263-343, T313R)
HOXD13 [25] = target: HOXD13 (Homo sapiens, UniProt P35453 263-343)
HOXD13 [26] = target: HOXD13 (Homo sapiens, UniProt P35453 263-343, T313A)
HOXB6 [27] = target: HOXB6 (Homo sapiens, UniProt P17509 132-218, K202E)
HOXB6 [28] = target: HOXB6 (Homo sapiens, UniProt P17509 132-218)
Chain of HOXB6 (Homo sapiens, UniProt P17509 132-218) (P17509 132-218): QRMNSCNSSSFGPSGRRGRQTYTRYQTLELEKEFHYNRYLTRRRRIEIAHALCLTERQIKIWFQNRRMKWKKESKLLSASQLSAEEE

Chain of HOXA4 (Homo sapiens, UniProt Q00056 201-287, R217L) (Q00056 201-287 R217L): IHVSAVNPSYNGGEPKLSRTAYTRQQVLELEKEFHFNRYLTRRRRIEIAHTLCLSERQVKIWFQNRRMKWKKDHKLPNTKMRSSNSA
Chain of HOXA4 (Homo sapiens, UniProt Q00056 201-287, W262R) (Q00056 201-287 W262R): as the sequence (Q00056 201-287 R217L) above, with L17R, W62R counted along it
Chain of HOXA4 (Homo sapiens, UniProt Q00056 201-287) (Q00056 201-287): as the sequence (Q00056 201-287 R217L) above, with L17R counted along it
Chain of HOXA4 (Homo sapiens, UniProt Q00056 201-287, W262F) (Q00056 201-287 W262F): as the sequence (Q00056 201-287 R217L) above, with L17R, W62F counted along it
Chain of HOXA2 (Homo sapiens, UniProt O43364 129-215, R185T) (O43364 129-215 R185T): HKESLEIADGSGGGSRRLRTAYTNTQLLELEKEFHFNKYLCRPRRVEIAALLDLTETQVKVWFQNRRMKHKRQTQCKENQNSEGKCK
Chain of HOXA2 (Homo sapiens, UniProt O43364 129-215, Y150S) (O43364 129-215 Y150S): as the sequence (O43364 129-215 R185T) above, with Y22S, T57R counted along it
Chain of HOXA2 (Homo sapiens, UniProt O43364 129-215, R185K) (O43364 129-215 R185K): as the sequence (O43364 129-215 R185T) above, with T57K counted along it
Chain of HOXA2 (Homo sapiens, UniProt O43364 129-215) (O43364 129-215): as the sequence (O43364 129-215 R185T) above, with T57R counted along it
Chain of ALX3 (Homo sapiens, UniProt O95076 139-225, N203Q) (O95076 139-225 N203Q): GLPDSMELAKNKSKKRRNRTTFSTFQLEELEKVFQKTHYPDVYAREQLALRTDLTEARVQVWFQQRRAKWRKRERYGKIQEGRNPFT
Chain of ALX3 (Homo sapiens, UniProt O95076 139-225, N203S) (O95076 139-225 N203S): as the sequence (O95076 139-225 N203Q) above, with Q65S counted along it
Chain of ALX3 (Homo sapiens, UniProt O95076 139-225, L168Q) (O95076 139-225 L168Q): as the sequence (O95076 139-225 N203Q) above, with L30Q, Q65N counted along it
Chain of HOXD13 (Homo sapiens, UniProt P35453 263-343, T313A) (P35453 263-343 T313A): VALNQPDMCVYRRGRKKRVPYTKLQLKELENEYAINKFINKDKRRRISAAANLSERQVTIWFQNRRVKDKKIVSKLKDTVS
Chain of HOXC10 (Homo sapiens, UniProt Q9NYD6 254-340, K271E) (Q9NYD6 254-340 K271E): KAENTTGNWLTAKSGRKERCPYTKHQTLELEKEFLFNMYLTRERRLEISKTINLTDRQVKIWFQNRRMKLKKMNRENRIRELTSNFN
Chain of HOXB6 (Homo sapiens, UniProt P17509 132-218, K202E) (P17509 132-218 K202E): as the sequence (P17509 132-218) above, with K71E counted along it
Chain of HOXD13 (Homo sapiens, UniProt P35453 263-343) (P35453 263-343): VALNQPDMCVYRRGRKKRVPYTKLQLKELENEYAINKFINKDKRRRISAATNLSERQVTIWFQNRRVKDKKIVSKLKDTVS
Chain of ALX3 (Homo sapiens, UniProt O95076 139-225, L168V) (O95076 139-225 L168V): as the sequence (O95076 139-225 N203Q) above, with L30V, Q65N counted along it
Chain of PROP1 (Homo sapiens, UniProt O75360 56-141, F88S) (O75360 56-141 F88S): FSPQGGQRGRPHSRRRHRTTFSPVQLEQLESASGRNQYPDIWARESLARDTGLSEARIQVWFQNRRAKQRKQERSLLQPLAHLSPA
Chain of HOXC10 (Homo sapiens, UniProt Q9NYD6 254-340) (Q9NYD6 254-340): as the sequence (Q9NYD6 254-340 K271E) above, with E18K counted along it
Chain of HOXD13 (Homo sapiens, UniProt P35453 263-343, T313R) (P35453 263-343 T313R): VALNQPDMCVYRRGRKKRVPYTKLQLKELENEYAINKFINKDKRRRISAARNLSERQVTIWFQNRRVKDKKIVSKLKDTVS
Chain of VAX1 (Homo sapiens, UniProt Q5SQQ9 86-172, T142I) (Q5SQQ9 86-172 T142I): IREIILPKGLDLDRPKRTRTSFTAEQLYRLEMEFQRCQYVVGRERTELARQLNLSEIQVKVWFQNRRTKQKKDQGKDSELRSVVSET
Chain of PROP1 (Homo sapiens, UniProt O75360 56-141) (O75360 56-141): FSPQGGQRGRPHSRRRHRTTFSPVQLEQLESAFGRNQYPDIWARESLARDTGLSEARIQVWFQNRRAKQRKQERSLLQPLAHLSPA
Chain of VAX1 (Homo sapiens, UniProt Q5SQQ9 86-172) (Q5SQQ9 86-172): as the sequence (Q5SQQ9 86-172 T142I) above, with I57T counted along it
Chain of ALX3 (Homo sapiens, UniProt O95076 139-225) (O95076 139-225): as the sequence (O95076 139-225 N203Q) above, with Q65N counted along it
Chain of VAX1 (Homo sapiens, UniProt Q5SQQ9 86-172, K157R) (Q5SQQ9 86-172 K157R): as the sequence (Q5SQQ9 86-172 T142I) above, with I57T, K72R counted along it
Chain of PROP1 (Homo sapiens, UniProt O75360 56-141, R99H) (O75360 56-141 R99H): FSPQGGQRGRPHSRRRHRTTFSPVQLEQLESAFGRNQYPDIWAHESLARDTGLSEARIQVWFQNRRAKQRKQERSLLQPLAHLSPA

For CCCTCTCG, the binding signal (HOXA4 [1]) was 9.84 upbm affinity estimate (log intensity, higher = more binding, comparable within an allelic series), the binding signal (HOXC10 [2]) was 10.1 upbm affinity estimate (log intensity, higher = more binding, comparable within an allelic series) and the binding signal (HOXA4 [3]) was 9.86 upbm affinity estimate (log intensity, higher = more binding, comparable within an allelic series). For the same sequence, the binding signal (HOXA4 [4]) was 9.81 upbm affinity estimate (log intensity, higher = more binding, comparable within an allelic series), the binding signal (HOXC10 [5]) was 10.1 upbm affinity estimate (log intensity, higher = more binding, comparable within an allelic series) and the binding signal (HOXA4 [6]) was 9.89 upbm affinity estimate (log intensity, higher = more binding, comparable within an allelic series).

In the case of CATCCCCC, the binding signal (HOXA4 [1]) is reported as 9.63 upbm affinity estimate (log intensity, higher = more binding, comparable within an allelic series), the binding signal (HOXA4 [3]) is reported as 9.8 upbm affinity estimate (log intensity, higher = more binding, comparable within an allelic series) and the binding signal (HOXA4 [4]) is reported as 9.66 upbm affinity estimate (log intensity, higher = more binding, comparable within an allelic series). For the same sequence, the binding signal (PROP1 [7]) was 6.77 upbm affinity estimate (log intensity, higher = more binding, comparable within an allelic series), the binding signal (PROP1 [8]) was 6.66 upbm affinity estimate (log intensity, higher = more binding, comparable within an allelic series) and the binding signal (PROP1 [9]) was 6.11 upbm affinity estimate (log intensity, higher = more binding, comparable within an allelic series). For the same sequence, the binding signal (HOXA4 [6]) was 9.58 upbm affinity estimate (log intensity, higher = more binding, comparable within an allelic series).

AGGAGTCC was tested, and the binding signal (HOXA4 [1]) was 9.98 upbm affinity estimate (log intensity, higher = more binding, comparable within an allelic series), the binding signal (HOXA4 [3]) was 9.79 upbm affinity estimate (log intensity, higher = more binding, comparable within an allelic series) and the binding signal (HOXA4 [4]) was 9.77 upbm affinity estimate (log intensity, higher = more binding, comparable within an allelic series). For the same sequence, the binding signal (HOXA4 [6]) was 9.94 upbm affinity estimate (log intensity, higher = more binding, comparable within an allelic series).

In the case of ATCCCCCC, the binding signal (HOXA4 [1]) is reported as 9.64 upbm affinity estimate (log intensity, higher = more binding, comparable within an allelic series), the binding signal (HOXA2 [10]) is reported as 7.17 upbm affinity estimate (log intensity, higher = more binding, comparable within an allelic series) and the binding signal (HOXA4 [3]) is reported as 9.49 upbm affinity estimate (log intensity, higher = more binding, comparable within an allelic series). For the same sequence, the binding signal (ALX3 [11]) was 7.65 upbm affinity estimate (log intensity, higher = more binding, comparable within an allelic series), the binding signal (HOXA2 [12]) was 10.1 upbm affinity estimate (log intensity, higher = more binding, comparable within an allelic series) and the binding signal (HOXA4 [4]) was 9.5 upbm affinity estimate (log intensity, higher = more binding, comparable within an allelic series). The binding signal (ALX3 [13]) was 7.91 upbm affinity estimate (log intensity, higher = more binding, comparable within an allelic series), the binding signal (ALX3 [14]) was 7.61 upbm affinity estimate (log intensity, higher = more binding, comparable within an allelic series) and the binding signal (ALX3 [15]) was 7.58 upbm affinity estimate (log intensity, higher = more binding, comparable within an allelic series). For the same sequence, the binding signal (HOXA2 [16]) was 10.4 upbm affinity estimate (log intensity, higher = more binding, comparable within an allelic series), the binding signal (HOXA4 [6]) was 9.46 upbm affinity estimate (log intensity, higher = more binding, comparable within an allelic series) and the binding signal (ALX3 [17]) was 7.67 upbm affinity estimate (log intensity, higher = more binding, comparable within an allelic series). The binding signal (HOXA2 [18]) was 7.3 upbm affinity estimate (log intensity, higher = more binding, comparable within an allelic series).

With CCCGTGTC the binding signal (HOXA4 [1]) was 9.85 upbm affinity estimate (log intensity, higher = more binding, comparable within an allelic series), the binding signal (HOXA4 [3]) was 9.73 upbm affinity estimate (log intensity, higher = more binding, comparable within an allelic series) and the binding signal (NKX2-6 [19]) was 9.5 upbm affinity estimate (log intensity, higher = more binding, comparable within an allelic series). For the same sequence, the binding signal (HOXA4 [4]) was 9.62 upbm affinity estimate (log intensity, higher = more binding, comparable within an allelic series), the binding signal (NKX2-6 [20]) was 9.22 upbm affinity estimate (log intensity, higher = more binding, comparable within an allelic series) and the binding signal (HOXA4 [6]) was 9.79 upbm affinity estimate (log intensity, higher = more binding, comparable within an allelic series).

With ATAATGAG the binding signal (HOXA4 [1]) was 10.5 upbm affinity estimate (log intensity, higher = more binding, comparable within an allelic series), the binding signal (HOXA2 [10]) was 12.5 upbm affinity estimate (log intensity, higher = more binding, comparable within an allelic series) and the binding signal (HOXA4 [3]) was 11.8 upbm affinity estimate (log intensity, higher = more binding, comparable within an allelic series). The binding signal (HOXA2 [12]) was 13.2 upbm affinity estimate (log intensity, higher = more binding, comparable within an allelic series), the binding signal (HOXA4 [4]) was 13.6 upbm affinity estimate (log intensity, higher = more binding, comparable within an allelic series) and the binding signal (VAX1 [21]) was 12.8 upbm affinity estimate (log intensity, higher = more binding, comparable within an allelic series). The binding signal (VAX1 [22]) was 12.6 upbm affinity estimate (log intensity, higher = more binding, comparable within an allelic series), the binding signal (HOXA2 [16]) was 10.8 upbm affinity estimate (log intensity, higher = more binding, comparable within an allelic series) and the binding signal (HOXA4 [6]) was 11.2 upbm affinity estimate (log intensity, higher = more binding, comparable within an allelic series). The binding signal (HOXA2 [18]) was 12.3 upbm affinity estimate (log intensity, higher = more binding, comparable within an allelic series) and the binding signal (VAX1 [23]) was 12.5 upbm affinity estimate (log intensity, higher = more binding, comparable within an allelic series).

AGGCTGGG was tested, and the binding signal (HOXA4 [1]) was 9.88 upbm affinity estimate (log intensity, higher = more binding, comparable within an allelic series), the binding signal (HOXA4 [3]) was 9.85 upbm affinity estimate (log intensity, higher = more binding, comparable within an allelic series) and the binding signal (HOXD13 [24]) was 9.56 upbm affinity estimate (log intensity, higher = more binding, comparable within an allelic series). For the same sequence, the binding signal (HOXD13 [25]) was 9.59 upbm affinity estimate (log intensity, higher = more binding, comparable within an allelic series), the binding signal (HOXA4 [4]) was 9.82 upbm affinity estimate (log intensity, higher = more binding, comparable within an allelic series) and the binding signal (HOXD13 [26]) was 9.67 upbm affinity estimate (log intensity, higher = more binding, comparable within an allelic series). The binding signal (HOXA4 [6]) was 9.84 upbm affinity estimate (log intensity, higher = more binding, comparable within an allelic series).

With GGGGCACC the binding signal (HOXA4 [1]) was 9.71 upbm affinity estimate (log intensity, higher = more binding, comparable within an allelic series), the binding signal (HOXB6 [27]) was 8.98 upbm affinity estimate (log intensity, higher = more binding, comparable within an allelic series) and the binding signal (HOXA4 [3]) was 9.76 upbm affinity estimate (log intensity, higher = more binding, comparable within an allelic series). The binding signal (HOXA4 [4]) was 9.9 upbm affinity estimate (log intensity, higher = more binding, comparable within an allelic series), the binding signal (HOXA4 [6]) was 9.88 upbm affinity estimate (log intensity, higher = more binding, comparable within an allelic series) and the binding signal (HOXB6 [28]) was 8.89 upbm affinity estimate (log intensity, higher = more binding, comparable within an allelic series).
